# ST2 IL33 inh = blocks human ST2 binding to IL-33. Q01638. AlphaLISA ST2-Fc/biotin-IL-33 interaction, 1 h. inhibition, % for hits at 17 µM. 78,000 tested, 2.3% active. AID 1259354; in the data active = inhibition above about 30%
# Target sequence (Q01638 whole entry, looked up): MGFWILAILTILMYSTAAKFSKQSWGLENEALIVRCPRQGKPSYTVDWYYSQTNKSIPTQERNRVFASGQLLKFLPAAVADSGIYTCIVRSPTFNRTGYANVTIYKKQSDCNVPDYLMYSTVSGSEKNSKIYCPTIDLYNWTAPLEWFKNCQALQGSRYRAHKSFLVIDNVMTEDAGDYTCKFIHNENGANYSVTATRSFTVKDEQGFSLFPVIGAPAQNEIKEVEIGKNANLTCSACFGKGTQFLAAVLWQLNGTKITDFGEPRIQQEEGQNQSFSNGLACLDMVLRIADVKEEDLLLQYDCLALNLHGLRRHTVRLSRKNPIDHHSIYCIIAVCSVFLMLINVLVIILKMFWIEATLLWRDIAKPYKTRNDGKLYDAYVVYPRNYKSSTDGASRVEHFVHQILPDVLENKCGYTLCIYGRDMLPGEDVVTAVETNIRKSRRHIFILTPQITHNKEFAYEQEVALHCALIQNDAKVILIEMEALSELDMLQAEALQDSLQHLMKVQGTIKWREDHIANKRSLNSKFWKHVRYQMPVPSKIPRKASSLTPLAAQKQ
# Numbers without * were called inactive; i = inactive; ! = not confirmed by another sample. This is one part of a sample in which hits are shown more often than they occur.
SMILES,ST2 IL33 inh
Cc1nn(Cc2ccc(F)cc2)c(C)c1NC(=O)CCCn1nc(C)c([N+](=O)[O-])c1C,i
C=CCN1C(=O)NC(=O)/C(=C/c2ccc(OCc3ccccc3F)cc2)C1=O,i
COc1ccc(OC)c(NC(=O)c2cccc([N+](=O)[O-])c2)c1,i
Cc1ccc(N2CN=c3s/c(=C\c4ccco4)c(=O)n3C2)cc1,34%*
O=C(N/C(=C\c1ccc2c(c1)OCO2)C(=O)N1CCOCC1)c1ccco1,i
Cc1ccccc1NC(=O)c1ccco1,i
COc1cc(-c2ccc(C)s2)cc2c1OCCN(Cc1cnn(C)c1)C2,i
CC(O)CNc1ccc(C(F)(F)F)cc1[N+](=O)[O-] (stereo not drawn),i
Cc1ccc(-n2nc3c(c2NC(=O)COc2ccc(Cl)cc2Cl)CS(=O)C3)cc1 (stereo not drawn),i
Cc1ccc(C(=O)c2c[nH]c3ccc(Br)cc3c2=O)cc1,33%*
c1cncc(-c2nc(-c3ccncc3)no2)c1,i
Cc1cccc(C2C3=C(Nc4c2c(=O)n(C)c(=O)n4C)c2ccccc2C3=O)c1 (stereo not drawn),i
Cc1cc(NC(=NS(=O)(=O)c2ccccc2)c2ccccc2)ccc1O,i
Cc1cc(C)c(NS(=O)(=O)c2ccc3c4c(cccc24)C(=O)N3)c(C)c1,i
CCn1cc(CN2CCOc3ccc(C4(O)CCN(c5ccccc5F)CC4)cc3C2)c(C)n1,i
O=C1C[C@H]2CC[C@@H](CN1)N2C(=O)Cc1ccc(NC(=O)C2CC2)cc1,43%*
COc1ccc(N=Cc2cc(Br)cc(Cl)c2O)cc1,i
Cc1c(N=Cc2cc([N+](=O)[O-])ccc2N(C)C2CCCCC2)c(=O)n(-c2ccccc2)n1C,47%*
CCOc1ccc(C(=O)Nc2cc(-c3nc4ncccc4o3)ccc2C)cc1,i
COc1ccccc1/C=C/C1=NC(=C\c2ccc(SC)cc2)/C(=O)O1,i
CCCOC(=O)C1=C(C)NC2=C(C(=O)C(C(=O)OC)C(C)C2)C1c1ccccc1Br (stereo not drawn),i
Cc1nc(C2CC2)ncc1C(=O)N(C)Cc1ccc2nonc2c1,i
O=C(O)c1ccc2c(c1)C(=O)/C(=C\c1ccc([N+](=O)[O-])o1)C2=O,91%*
FC(F)(F)c1cc(-c2ccco2)nc(N2CCCCC2)n1,i
C=CCSC1=C(C#N)C(c2ccc(OCc3ccccc3)cc2)CC(=O)N1 (stereo not drawn),i
SMILES,ST2 IL33 inh
O=C(c1ccc([N+](=O)[O-])cc1)N1CCN(c2ccccc2F)CC1,i
COc1cc(C)c(/C=C2/N=C(c3ccccc3)OC2=O)cc1C(C)C,i
COc1ccc(N=Cc2ccc(OCc3ccccc3)cc2)cc1OC,33%*
CN(C)c1ccc(/C=C2\N=C(c3cccc([N+](=O)[O-])c3)OC2=O)cc1,i
O=C(CN1CCCC1)N1c2ccccc2Sc2ccc(C(F)(F)F)cc21,i
Cc1oc(-c2cccs2)nc1CN1CCCC(C(=O)NC2CC2)C1 (stereo not drawn),i
Cc1nc(C(=O)Nc2ccc3c(c2)OCO3)cc2c1[nH]c1ccccc12,30%*
O=C(NC1CCCCC1)c1ccc(Cl)cc1,i
Cc1sc2nc(CCN)nc(N(C)CCc3ccccn3)c2c1C,i
CC[C@@H](NC(C)=O)C(=O)NCc1ccc2[nH]c(-c3ccc(F)cc3)c(C)c2c1,i
Cc1cc(C(F)(F)F)n(CC(C)CN2Cc3ncccc3C2=O)n1 (stereo not drawn),i
CC1=NC(Nc2nc(C)c3ccccc3n2)=NC(C)(C)C1,36%*
O=c1[nH]c2ccccc2cc1CN1CCNC(c2ccccc2)C1 (stereo not drawn),i
O=c1/c(=C/c2ccco2)sc2n1CN(c1ccc([N+](=O)[O-])cc1)CN=2,i
CCOc1c(Nc2ccc(F)cc2)c(=O)c1=O,i
CCCN1CCN(C(=O)C2c3cc(OC)c(OC)cc3C(=O)N(C)C2c2ccccc2F)CC1 (stereo not drawn),i
O=C(Nc1ccc2c(c1)OCO2)c1cc(-c2ccccc2O)on1,i
CN1CCN(C(=O)CC[C@@H]2CNC(=O)[C@@H]3C[C@H](NC(=O)Nc4ccccc4)CN23)CC1,i
O=C(c1ccc2c(c1)C1C=CCC1C(c1ccc(Cl)cc1)N2)N1CCOCC1 (stereo not drawn),63%*
CCN(CC)CCCNc1c2c(c(C#N)c3nc4ccccc4n13)CCC2,42%*
COc1ccc(-c2cc(N3CCN(S(=O)(=O)Cc4ccccc4)CC3)ncn2)cc1OC,i
COc1cccc(C(=O)c2c[nH]c3ccccc3c2=O)c1,i
O=C(Nc1ccc2nn(-c3ccc(Cl)cc3)nc2c1)c1cccc(F)c1,i
Cc1ccnc(Nc2nc(-c3ccccc3)cs2)c1,i
O=C1CCC(C(=O)N2CCCCCCC2)CN1CCc1ccccc1 (stereo not drawn),i
SMILES,ST2 IL33 inh
Cc1ccccc1C(=O)N1CCN(c2ccc([N+](=O)[O-])c(N3CCOCC3)c2)CC1,i
CC(C)CC(=O)Nc1ccc(O)cc1C(=O)O,i
O=C(CN1CCN(Cc2cccc(Cl)c2)C1=O)NCCN1CCOCC1,i
NS(=O)(=O)c1ccc(CCNC(=O)c2sc3ncccc3c2-n2cccc2)cc1,i
CC1=NN(c2ccccc2)C(=O)/C1=C\c1ccc(N(C)C)c(Br)c1,39%*
COc1ccc2nc(NC3=NC(c4ccccc4)CC(=O)N3)nc(C)c2c1 (stereo not drawn),i
COc1cc(C2C(C#N)=C(N)Oc3n[nH]c(-c4ccccc4)c32)ccc1O (stereo not drawn),i
Cc1ccc(Nc2cc(C)nc(Nc3ccc(NC(=O)c4ccco4)cc3)n2)cc1,i
CCSC1=N/C(=C\c2ccc3c(c2)OCO3)C(=O)S1,55%*
O=C1C=CC(=NS(=O)(=O)c2ccccc2)C=C1Br,31%*
CC(=O)Nc1ccc(NC(=O)c2cc(I)ccc2Cl)cc1,i
COc1ccc(-c2nc(N3CCOCC3)[nH]c(=O)c2C#N)cc1,i
O=C1CC(c2cccs2)CC2=C1C(c1cc(F)ccc1F)Nc1ccccc1N2 (stereo not drawn),i
CCOC(=O)c1oc2ccccc2c1NC(=O)C(C)(C)Oc1ccc(Cl)cc1,i
Cc1cc(C)nc(NC(=O)CCCC(=O)O)c1,i
O=C(NC(N1CCOCC1)C(Cl)(Cl)Cl)c1ccc([N+](=O)[O-])cc1 (stereo not drawn),i
Cc1ccc(N2C(=O)C3Sc4[nH]c(=O)sc4C(c4ccccc4)C3C2=O)cc1 (stereo not drawn),34%*
O=C1NC(=Nc2ccccc2)S/C1=C/c1cc2c(cc1Br)OCO2,i
COC(=O)c1c(NC(=O)COc2ccc(C(C)(C)C)cc2)sc2c1CCC2,i
CCSc1nc(CC(=O)N(C)Cc2cc3cc(F)ccc3[nH]2)cs1,i
COc1ccc(/C=C2/SC(=Nc3ccc(S(N)(=O)=O)cc3)NC2=O)cc1,37%*
COc1ccc(S(=O)(=O)N2CCCC2)cc1,i
CC1(C)C(=O)OC(c2ccccc2[N+](=O)[O-])C(C)(C)C1=O (stereo not drawn),i
CC(=O)N1CCc2c(nc(C)nc2NCCCOc2cccnc2)C1,i
N#C/C(=C\Nc1ccc(S(N)(=O)=O)cc1)c1nc(-c2ccc(Cl)cc2)cs1,i
COc1ccccc1C(=O)Nc1nnc(Cc2ccc(Cl)cc2)s1,i
COCCN1C(=O)CC(CC(=O)N(C)Cc2cn(C)nc2C)(c2ccccc2Cl)C1=O (stereo not drawn),i
O=C(c1cc(C(F)(F)F)ccc1Cl)N1CC[C@@H](N2CCC(O)CC2)[C@H](O)C1,i
CCN1CCCC1CNC(=O)c1cc(Cl)ccc1OC1CCN(C2CCCC2)CC1 (stereo not drawn),i
O=C(NCCc1cccc(C(F)(F)F)c1)c1cn(CCc2ccccc2)nn1,i

# Compound activity as filed in PubChem BioAssay.
